The values below come from PubChem BioAssay (EPA / NIEHS).

The term AC50 denotes the concentration giving half of the maximal activity seen.

Read-out in assay [1]: Human Leukocyte Antigen - DR isotype (HLADR), HLA-DRA (gene 3122)
In words: BSK_CASM3C_HLADR: BioMAP Diversity Plus: CASM3C Assay for Human Leukocyte Antigen - DR isotype (HLADR) Biomarker Activity (AID 2283043).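 Also: cell-surface HLA-DR protein level quantified by ELISA.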 Particulars: primary human coronary artery smooth muscle cells; actives raise or lower the signal.

Read-out in assay [2]: Macrophage colony-stimulating factor (MCSF), CSF1 (gene 1435)
In words: BSK_CASM3C_MCSF: BioMAP Diversity Plus: CASM3C Assay for Macrophage colony-stimulating factor (MCSF) Biomarker Activity (AID 2283044).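 Also: M-CSF protein amount quantified by ELISA after 24 h exposure.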 Particulars: primary human coronary artery smooth muscle cells; actives raise or lower the signal.

Read-out in assay [3]: Low-density lipoprotein receptor (LDLR), LDLR (gene 3949)
The assay can be described thus: BSK_CASM3C_LDLR: BioMAP Diversity Plus: CASM3C Assay for Low-density lipoprotein receptor (LDLR) Biomarker Activity (AID 2283045).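 Also: LDLR protein level on the cell surface quantified by ELISA.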 Particulars: primary human coronary artery smooth muscle cells; actives raise or lower the signal.

Read-out in assay [4]: Monocyte Chemoattractant Protein-1 (MCP1), CCL2 (gene 6347)
In words: BSK_CASM3C_MCP1: BioMAP Diversity Plus: CASM3C Assay for Monocyte Chemoattractant Protein-1 (MCP1) Biomarker Activity (AID 2283046).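 Also: MCP-1 level quantified by ELISA 24 h after dosing.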 Particulars: primary human coronary artery smooth muscle cells; actives raise or lower the signal.

Assay [5] can be described thus: BSK_CASM3C_Proliferation: Cell Proliferation Assessment in the BioMAP Diversity Plus: CASM3C Assay (AID 2283047).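 Also: sulforhodamine B total protein stain as relative cell number at 560 nm; sub-confluent cells exposed 48 h before staining; fitted both ways against DMSO so gain or loss of cell number.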 Particulars: primary human coronary artery smooth muscle cells.
Read-out in assay [6]: Monokine induced gamma interferon (MIG), CXCL9 (gene 4283)
In words: BSK_CASM3C_MIG: BioMAP Diversity Plus: CASM3C Assay for Monokine induced gamma interferon (MIG) Biomarker Activity (AID 2283048).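 Also: MIG protein level measured by ELISA.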 The settings on record: primary human coronary artery smooth muscle cells; actives raise or lower the signal.

Read-out in assay [7]: serum amyloid A (SAA), SAA1 (gene 6288)
In words: BSK_CASM3C_SAA: BioMAP Diversity Plus: CASM3C Assay for serum amyloid A (SAA) Biomarker Activity (AID 2283049).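 Also: SAA protein level quantified by ELISA.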 The settings on record: primary human coronary artery smooth muscle cells; actives raise or lower the signal.

Assay [8] can be described thus: BSK_CASM3C_SRB: Viability Assessment in the BioMAP Diversity Plus: CASM3C Assay (AID 2283050).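 Also: total protein by SRB staining as cytotoxicity measure in parallel cultures.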 The settings on record: primary human coronary artery smooth muscle cells.
Read-out in assay [9]: Thrombomodulin, THBD (gene 7056)
In words: BSK_CASM3C_Thrombomodulin: BioMAP Diversity Plus: CASM3C Assay for Thrombomodulin Biomarker Activity (AID 2283051).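 Also: thrombomodulin protein level measured by ELISA 24 h after dosing.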 The settings on record: primary human coronary artery smooth muscle cells; actives raise or lower the signal.

Read-out in assay [10]: Tissue Factor, F3 (gene 2152)
In words: BSK_CASM3C_TissueFactor: BioMAP Diversity Plus: CASM3C Assay for Tissue Factor Biomarker Activity (AID 2283052).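 Also: cell surface tissue factor protein level read by ELISA.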 Particulars: primary human coronary artery smooth muscle cells; actives raise or lower the signal.

Read-out in assay [11]: Interferon-gamma inducible Protein 10 (IP10), CXCL10 (gene 3627)
In words: BSK_hDFCGF_IP10: BioMAP Diversity Plus: hDFCGF Assay for Interferon-gamma inducible Protein 10 (IP10) Biomarker Activity (AID 2283053). The settings on record: primary human foreskin fibroblasts; actives raise or lower the signal. The method in brief: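 Primary foreskin fibroblasts, human; 24 h compound exposure; IP-10 by ELISA; bidirectional fit vs DMSO.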

Read-out in assay [12]: Urokinase-type plasminogen activator receptor (uPAR), PLAUR (gene 5329)
The assay can be described thus: BSK_CASM3C_uPAR: BioMAP Diversity Plus: CASM3C Assay for Urokinase-type plasminogen activator receptor (uPAR) Biomarker Activity (AID 2283054).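 Also: cell-surface uPAR protein level quantified by ELISA.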 The settings on record: primary human coronary artery smooth muscle cells; actives raise or lower the signal.

Read-out in assay [13]: Vascular cell adhesion molecule 1 (VCAM1), VCAM1 (gene 7412)
The assay can be described thus: BSK_CASM3C_VCAM1: BioMAP Diversity Plus: CASM3C Assay for Vascular cell adhesion molecule 1 (VCAM1) Biomarker Activity (AID 2283055).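 Also: VCAM-1 protein level quantified by ELISA on the cells.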 Particulars: primary human coronary artery smooth muscle cells; actives raise or lower the signal.

Read-out in assay [14]: Collagen III, COL3A1 (gene 1281)
The assay can be described thus: BSK_hDFCGF_CollagenIII: BioMAP Diversity Plus: hDFCGF Assay for Collagen III Biomarker Activity (AID 2283056). Particulars: primary human foreskin fibroblasts; actives raise or lower the signal. In short, it runs like this: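 Response relative to DMSO, fitted in both directions, reflects ELISA-measured collagen III in human primary skin fibroblasts 24 h after compound addition.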

Read-out in assay [15]: Epidermal growth factor receptor (EGFR), EGFR (gene 1956)
In words: BSK_hDFCGF_EGFR: BioMAP Diversity Plus: hDFCGF Assay for Epidermal growth factor receptor (EGFR) Biomarker Activity (AID 2283057). The settings on record: primary human foreskin fibroblasts; actives raise or lower the signal. The method in brief:
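hDFCGF system, primary human foreskin fibroblasts; compound 24 h; EGFR measured by ELISA; DMSO = negative control/baseline; bidirectional fitting.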

Read-out in assay [16]: Interleukin-8 (IL8), CXCL8 (gene 3576)
The assay can be described thus: BSK_hDFCGF_IL8: BioMAP Diversity Plus: hDFCGF Assay for Interleukin-8 (IL8) Biomarker Activity (AID 2283058). The settings on record: primary human foreskin fibroblasts; actives raise or lower the signal. The method in brief:
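Fibroblast monolayers (human foreskin, hDFCGF) received test chemical for 24 h before ELISA detection of IL-8; either increases or decreases relative to DMSO count as activity.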

Assay [17] can be described thus: BSK_hDFCGF_Proliferation: Cell Proliferation Assessment in the BioMAP Diversity Plus: hDFCGF Assay (AID 2283059).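 Also: curves fitted for both rise and fall of signal versus DMSO baseline.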 Particulars: primary human foreskin fibroblasts. In short, it runs like this: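 Sub-confluent human foreskin fibroblast cultures receive test chemical […]. Relative cell number is quantified by sulforhodamine B staining (0.1%, after 10% TCA fixation) at 560 nm, with bidirectional fitting referenced to DMSO.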

Read-out in assay [18]: Macrophage colony-stimulating factor (MCSF), CSF1 (gene 1435)
In words: BSK_hDFCGF_MCSF: BioMAP Diversity Plus: hDFCGF Assay for Macrophage colony-stimulating factor (MCSF) Biomarker Activity (AID 2283060). Particulars: primary human foreskin fibroblasts; actives raise or lower the signal. The method in brief:
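fibroblasts (human foreskin, primary), 24 h post-dose; M-CSF by ELISA; bidirectional fit, DMSO = baseline.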

A short description of assay [19]: BSK_hDFCGF_SRB: Viability Assessment in the BioMAP Diversity Plus: hDFCGF Assay (AID 2283061).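 Also: cells exposed to compound for 24 h before the read.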 The settings on record: primary human foreskin fibroblasts. In short, it runs like this: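 SRB-based viability read on primary human skin fibroblasts at 24 h: TCA fixation, 0.1% dye, 560 nm. Gain or loss of signal is fitted against the DMSO negative control.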
Read-out in assay [20]: TIMP metallopeptidase inhibitor 1 (TIMP1), TIMP1 (gene 7076)
The assay can be described thus: BSK_hDFCGF_TIMP1: BioMAP Diversity Plus: hDFCGF Assay for TIMP metallopeptidase inhibitor 1 (TIMP1) Biomarker Activity (AID 2283062). Particulars: primary human foreskin fibroblasts; actives raise or lower the signal. In short, it runs like this: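 Bidirectional curve fitting against DMSO baseline yielded this endpoint, based on ELISA detection of TIMP-1 in primary human foreskin fibroblasts exposed to compound for 24 h.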

Where a structure was tested more than once in an assay, its records may differ in their call. The source made the active and inactive calls. The calls were made as follows: active = hit-call score of the fitted dose curve at least 0.9, where 1 is the maximum; inactive = score below 0.9.

For `O=Nc1ccc(O)cc1`, the outcome in assay [1], in assay [2], in [3], in assay [4], in assay [5] and in assay [6] was inactive. Besides, the outcome in [7], in [8], in [9], in assay [10], in assay [11] and in [12] was inactive. For the same compound, the outcome in [13], in assay [14], in [15], in assay [16], in assay [17] and in assay [18] was inactive. In addition, the outcome in assay [19] and in assay [20] was inactive.

As for `CO[Si](OC)(OC)c1ccccc1`, in assay [1], the AC50 was 3.86 µM (active). Further, the result in assay [1], in assay [2], in [3], in assay [4], in [5] and in assay [6] was inactive. For the same compound, the outcome in assay [7], in [8], in assay [9], in [10], in [11] and in assay [12] was inactive. The outcome in assay [13], in assay [14], in assay [15], in [16], in assay [17] and in assay [18] was inactive. The outcome in assay [19] and in assay [20] was inactive.

Consider `CCCCC(CC)COC(=O)c1ccccc1O` (stereo unspecified), for which the result in assay [1], in assay [2], in assay [3], in assay [4], in assay [5] and in assay [6] was inactive. Also, the outcome in assay [7], in [8], in assay [9], in assay [10], in assay [12] and in assay [13] was inactive. For the same compound, the outcome in assay [15] and in assay [16] was inactive. Moreover, the AC50 was 16.4 µM (active) in assay [11]; 6.81 µM (active) in assay [14]; 7 µM (active) in assay [17]; 13.2 µM (active) in assay [18]; 14.4 µM (active) in [19]; 12.8 µM (active) in assay [20].

As to `C/C=C\C/C=C/CCCCCCCCOC(C)=O`, the AC50 in [1] is 20 µM (active); in [2] it was 20 µM (active); in assay [5] it was 26.4 µM (active); in assay [6], 28.5 µM (active); in assay [7], 32.3 µM (active); in assay [8] it was 36.9 µM (active). The AC50 in [10] is 6.46 µM (active); in assay [11], 34.3 µM (active); in assay [12], 32.7 µM (active); in assay [13], 23.3 µM (active); in assay [14], 20 µM (active); in assay [17], 29.7 µM (active). For the same compound, the AC50 in assay [18] is 29.9 µM (active); in [19] it was 31.7 µM (active); in assay [20], 30.4 µM (active). For the same compound, the result in [3], in [4], in [9], in assay [15] and in assay [16] was inactive.
